# The campaign covered roughly 350,000 compounds. About 6,000 (1.7%) were called active. Not shown: some 5% with an inconclusive outcome. Rule as the data show it: active = CPE inhibition above about 20% (passing the limit was not always enough); inconclusive = no clear call, values can overlap the other calls; tested in BHK-21 cells. What follows is part of a selection rich in actives, with near analogues and random picks from the rest.
# Experiment: protection of cells from dengue 2 killing – plate reader, single concentration, primary screen (AID 651640);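 also: 0% = median of neutral control wells and 100% = median of positive control wells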
# Details: DENV2-infected cells, cytopathic effect rescue, at 9.99 µM, stronger effect = higher value
row,SMILES,CPE inhibition
1,C[C@@H]1CN([C@H](C)CO)C(=O)c2cc(-c3ccccc3F)cnc2O[C@H]1CN(C)C(=O)CN(C)C,-0.853% (inactive)
2,CN1c2ccc(Br)cc2[C@@H]2[C@@H](CCN2C(=O)C2CCCC2)[C@H]1CO,99.1% (active)
3,COc1ccc(S(=O)(=O)N(C)C[C@@H]2OCCCC[C@@H](C)Oc3ccc(NC(=O)CCCN(C)C)cc3C(=O)N([C@@H](C)CO)C[C@@H]2C)cc1,0.066% (inactive)
4,CCOC(=O)C1=C(C)N(C[C@@H]2CC[C@@H](Cc3ccc(-c4ccccc4)cc3)O2)C(=O)NC1c1ccc([N+](=O)[O-])cc1 (some centres not stated),49.3% (active)
5,CC(=O)N[C@@H]1CC[C@@H](CCNC(=O)C2CC2)O[C@H]1CO,1.82% (inactive)
6,C[C@@H]1CN([C@@H](C)CO)C(=O)Cc2cc(NC(=O)CCCCCC(=O)Nc3ccccc3N)ccc2O[C@H]1CN(C)C(=O)Nc1ccc(C(F)(F)F)cc1,0.365% (inactive)
7,CCCN1[C@H](C(=O)N2CCOCC2)[C@@H](CO)[C@@H]2Cn3c(ccc(/C=C/c4ccccc4)c3=O)[C@@H]21,14.1% (inactive)
8,O=c1[nH]c(-c2ccccc2)cn1C1CCN(Cc2ccc(-c3nc4ccc(F)cc4nc3-c3ccccc3)cc2)CC1,33.2% (active)
9,CC=Cc1ccc2n(c1=O)C[C@@H]1[C@@H](CO)[C@H](C(=O)NCCc3ccccc3)N(C(C)=O)[C@H]21 (mixture of isomers),-2.04% (inactive)
10,CC(C)NC(=O)N(C)C[C@H]1Oc2c(NC(=O)Nc3ccc(F)cc3)cccc2C(=O)N([C@@H](C)CO)C[C@@H]1C,10.9% (inactive)
11,CCC1(c2ccccc2)NC(=O)N(CC(=O)c2ccc3c(c2)OCO3)C1=O (configuration not stated),4.81% (inactive)
12,O=C(Nc1ncccc1O)c1ccc(S(=O)(=O)N2CCCCCC2)cc1,71.9% (active)
13,COc1ccc(CNC(=O)C2CC(c3ccc(C(F)(F)F)cc3)=NO2)cc1 (configuration not stated),87.8% (active)
14,CN(C)C(=O)c1cccc(-c2ccc(C3[C@H]4CNC[C@@H]3N4C(=O)Nc3ccccc3F)cc2)c1 (some centres not stated),23.3% (active)
15,COc1ccc2c3c([nH]c2c1)[C@@H](CO)N(Cc1cc(F)ccc1F)CC31CCN(C(=O)C2CCC2)CC1,8.85% (inactive)
16,CS(=O)(=O)N1[C@@H](C#N)[C@H](c2ccc(C#CC3CCCCC3)cc2)[C@@H]1CO,-6.42% (inactive)
17,O=C(C[C@@H]1CC[C@H](NC(=O)C2CCOCC2)[C@@H](CO)O1)Nc1ccccc1,6.72% (inactive)
18,COCC(=O)Nc1ccc2c(c1)[C@@H]1C[C@@H](CC(=O)N3CCN(C)CC3)O[C@H](CO)[C@@H]1O2,2.6% (inactive)
19,C[C@H](CO)N1C[C@H](C)[C@H](CN(C)Cc2ccc(C(F)(F)F)cc2)Oc2ccc(NC(=O)CCCCCC(=O)Nc3ccccc3N)cc2CC1=O,30.6% (active)
20,CN1C(=O)c2cc(NS(=O)(=O)c3ccccc3F)ccc2OC[C@@H]2O[C@@H](CC(=O)NC3Cc4ccccc4C3)CC[C@@H]21,11.5% (inactive)
21,O=C(C[C@@H]1C[C@@H]2c3cc(NC(=O)CC4CC4)ccc3O[C@@H]2[C@@H](CO)O1)NCCN1CCCCC1,1.09% (inactive)

row,SMILES,CPE inhibition
1,CCCNC(=O)N1C[C@@H](O)COC[C@@H]2O[C@@H](CC(=O)O)CC[C@H]21,5.1% (inactive)
2,Cc1noc(C)c1NC(=O)N(C)C[C@@H]1Oc2cc(C#CCC(C)C)ccc2S(=O)(=O)N([C@H](C)CO)C[C@@H]1C,16.2% (inactive)
3,CCCNC(=O)N1[C@H](CO)[C@H](c2ccccc2)[C@H]1CNC(=O)C1CCCCC1,-12% (inactive)
4,CN(C)c1ccc2c(c1)[C@H]1C[C@H](CC(=O)O)O[C@H](CO)[C@H]1O2,0.102% (inactive)
5,CCC(=O)Nc1ccc2c(c1)C(=O)N(C)C[C@H](OC)[C@@H](C)CN(Cc1cccnc1)[C@H](C)CO2,3.46% (inactive)
6,O=C(C[C@@H]1CC[C@H]2[C@@H](COC[C@H](O)CN2S(=O)(=O)c2ccccc2)O1)NCCN1CCCC1,-4.25% (inactive)
7,C[C@H](O)C#Cc1ccc([C@@H]2[C@@H](CO)N3CCCCN(C(=O)c4ccncc4)C[C@@H]23)cc1,-16.7% (inactive)
8,COc1ccc(/C=C/C(=O)c2c(O)cc(OC)cc2OC)cc1,-8.14% (inactive)
9,C[C@@H]1CN([C@H](C)CO)S(=O)(=O)c2ccc(C#CCC3CCCC3)cc2O[C@H]1CN(C)C(=O)CC1CC1,9.35% (inactive)
10,CN1OC[C@@H]2CN(C(=O)c3cccc4ccccc34)[C@H](c3ccc(N4CCCCC4)cc3)C[C@@H]21,1.89% (inactive)
11,O=C(NCc1ccccc1)c1ccc(S(=O)(=O)Nc2cccc(C(F)(F)F)c2)cc1,2.44% (inactive)
12,CN(C)CC(=O)N[C@@H]1C[C@@H]2O[C@H](CO)CC[C@@H]2O[C@@H]1CCc1ccc(C#Cc2ccccc2)cc1,6.51% (inactive)
13,O=C(c1ccncc1)N1CC(=O)N2[C@H](CO)[C@@H](c3ccc(-c4cccnc4)cc3)[C@H]2C1,-6.23% (inactive)
14,CCC(=O)N1C[C@H](C)[C@H](OC)CN(C)C(=O)c2ccc(NC(=O)Nc3ccccc3)cc2OC[C@H]1C,-7.71% (inactive)
15,COc1cccc(S(=O)(=O)N2CCCCN3[C@H](CO)[C@H](c4ccc(C#CC5CC5)cc4)[C@H]3C2)c1,-34.9% (inactive)
16,O=C(C[C@H]1CC[C@@H]2[C@H](COC[C@H](O)CN2S(=O)(=O)c2ccc(F)cc2)O1)NCCN1CCCCC1,-7.98% (inactive)
17,C[C@@H]1CN([C@@H](C)CO)C(=O)c2cc(NC(=O)Cc3ccccc3)ccc2O[C@@H]1CN(C)CC1CCCCC1,2.75% (inactive)
18,CO[C@H]1CN(C)C(=O)c2cc(NS(=O)(=O)c3ccc(C)cc3)ccc2OC[C@H](C)NC[C@H]1C,-0.879% (inactive)
19,COc1ccc(CNC(=O)C2CCCC2)cc1,-2.88% (inactive)
20,O=S(=O)(Nc1ncnc2sccc12)c1cccc(F)c1,-1.13% (inactive)
21,C[C@@H]1CCCCO[C@@H](CN(C)C(=O)Cc2ccccc2)[C@H](C)CN([C@H](C)CO)C(=O)c2cc(NC(=O)Cc3ccccc3)ccc2O1,13.3% (inactive)

# From PubChem BioAssay AID651640 (Broad Institute, 2012)
